According to PubChem BioAssay AID463173 (ICCB-Longwood Screening Facility, Harvard Medical School, 2010):
Hit rate of the full screen: of about 52,000 compounds, about 4,300 (8.3%) were called active. This is one part of a sample in which actives are shown more often than they occur. Rule as the data show it: active = survival mostly below about 52% (no sharp cut-off); inactive = mostly above about 56%.

Tested on: DeltatarO mutant
Assay: S. aureus survival, RN4220 and DeltatarO strains – OD600, teichoic acid synthesis inhibitors, primary screen (AID 463173)
Details: S. aureus RN4220 wild type/DeltatarO growth, OD600, 18 h, stronger effect = lower value, screened at 18.75 µg/mL (by protocol)

| Structure (SMILES) | survival |
| --- | --- |
| CCS(=O)(=O)N1CCc2cc(C(=O)N3CCN(c4ccccc4)CC3)ccc21 | 69% (inactive) |
| O=C1Nc2nc(=O)nc3[nH]c(=O)nc(n23)N1 | 97% (inactive) |
| COCCN1Cc2cccc(C(=O)Nc3ccc(C(=O)OC)cc3)c2C1=O | 82% (inactive) |
| CCCC1=Nc2cc(C(=O)N3CCC(C(=O)OCC)CC3)ccc2Sc2ccccc21 | 79% (inactive) |
| CCS(=O)(=O)N1CCc2cc(C(=O)NCc3ccc(Cl)cc3)ccc21 | 92% (inactive) |
| c1ccc(CN2CCCN(c3nc4c(c(NCCN5CCOCC5)n3)CCCC4)CC2)cc1 | 103% (inactive) |
| COc1ccc(Nc2ncnc3c2cnn3C)c(OC)c1 | 89% (inactive) |
| CNS(=O)(=O)c1cc(-c2nnc(Nc3cc(C)ccc3C)c3ccccc23)ccc1C | 69% (inactive) |
| CCCCCCSc1nc(N)c2c3c(sc2n1)CCCC3C (centres undefined) | -7% (active) |
| CCCN1CCN(CCCNC(=O)c2cc3c(Cl)nc4ccccc4c3s2)CC1 | 116% (inactive) |
| Cc1ccc(-c2onc(C)c2C)cc1S(=O)(=O)N1c2ccccc2CC1C (centres undefined) | 79% (inactive) |
| O=C(Cn1nnc2sc(-c3ccccc3)cc2c1=O)Nc1cccc(C(F)(F)F)c1 | 40% (inactive) |
| COc1ccccc1C(=O)Nc1nc2n(n1)C(c1ccc(F)cc1)C=C(c1ccc(Cl)cc1)N2 (centres undefined) | 49% (inactive) |
| Fc1ccc(-c2noc3ncnc(NC4CCCCC4)c23)cc1 | 67% (inactive) |
| COc1ccc(OC)c(CNC(=O)c2ccc(-c3nc(CSc4ccccc4)c(C)o3)cc2)c1 | 120% (inactive) |
| CCOC(=O)N1CCC(NC(=O)c2c(C)nn(-c3cccc(C)c3)c2-n2cccc2)CC1 | 89% (inactive) |
| CC(=O)OC1COC(N2CCc3ccccc32)C(OC(C)=O)C1OC(C)=O (centres undefined) | 97% (inactive) |
| Cc1c(C(=O)Nc2ccc(F)cc2)oc2ccc(S(=O)(=O)N3CCCCCC3)cc12 | 99% (inactive) |
| Cc1ccc(CSc2cn(CCNC(=O)c3cccs3)c3ccccc23)cc1 | 58% (inactive) |
| COc1ccc(S(=O)(=O)NCC(c2ccco2)N2CCN(c3ccc(F)cc3)CC2)cc1 (centres undefined) | 84% (inactive) |

| Structure (SMILES) | survival |
| --- | --- |
| Cc1cccc(COc2ccc(-c3cc(C(F)(F)F)n4nc(C)cc4n3)cc2)c1 | 9% (active) |
| COc1ccc(Cn2ccc3nc(C)c(C(=O)N4CCN(c5cccc(OC)c5)CC4)cc3c2=O)cc1 | 81% (inactive) |
| CC(C)c1ccc(OCC(=O)Nc2cc(-c3ccccc3)no2)cc1 | 110% (inactive) |
| CCOc1ccc(C(=O)c2cn(CC(=O)Nc3ccc(OC)cc3)c3cc4c(cc3c2=O)OCCO4)cc1 | 82% (inactive) |
| CCOc1ccc(Br)cc1CNCCSc1nnnn1-c1ccccc1 | 23% (active) |
| Nc1ccc(CN2C(=O)c3ccccc3C2=O)cc1 | 91% (inactive) |
| CCCCCSc1ncnc2c1sc1nc(N3CCOCC3)c3c(c12)CCCC3 | 69% (inactive) |
| COc1ccc(C(=O)Nc2cccc(-c3cn4ccsc4n3)c2)cc1OC | 92% (inactive) |
| Cc1ccc(C)c(C(=O)CSc2nc(-c3ccccc3)nc3c2CCCC3)c1 | 2% (active) |
| CCc1ccc(N2CC(C)Cn3c2nc2c3c(=O)n(CC(=O)O)c(=O)n2C)cc1 (centres undefined) | 77% (inactive) |
| O=C(CC1(O)C(=O)N(CCc2ccccc2)c2ccc(Br)cc21)c1ccccc1O (centres undefined) | 40% (active) |
| CC(CNC(=O)CCCn1c(=O)c2cccn2c2cccnc21)c1ccccc1 (centres undefined) | 95% (inactive) |
| COc1ccc(/C=C(\C#N)c2nc3ccccc3n2C)c(OC)c1 | 29% (active) |
| CCCCc1c(C)[nH]c2ccccc2c1=O | 83% (inactive) |
| COCCCNC(=O)c1ccc(Cn2c(=O)c3ccccc3n(Cc3c(C)cc(C)cc3C)c2=O)cc1 | 107% (inactive) |
| O=C(NCc1ccco1)C(Sc1ccccc1)c1ccccc1 (centres undefined) | 101% (inactive) |
| O=C1N(c2ccccc2)C(=O)N(c2ccccc2)C2c3ccccc3C=CN12 (centres undefined) | 100% (inactive) |
| Cc1ccc(-n2c(CCC(=O)O)ccc2-c2cccs2)cc1Cl | 86% (inactive) |
| Cc1c(CCNC(=O)c2ccc(Br)o2)sc2nc(-c3ccc(Cl)cc3)nn12 | 75% (inactive) |
| COc1ccccc1CNS(=O)(=O)c1cc(Br)cc2c1N(C(C)=O)C(C)C2 (centres undefined) | 53% (inactive) |

| Structure (SMILES) | survival |
| --- | --- |
| Cc1ccccc1C(=O)Nc1ccccc1C(=O)OCc1cc(=O)n2ccsc2n1 | 77% (inactive) |
| CCc1ccc(-n2nc(C)c3c(C)cc(=O)n(CC(=O)Nc4ccc(OC)c(OC)c4)c32)cc1 | 84% (inactive) |
| Cc1noc(-c2ccc(N(C)Cc3ccccc3)c([N+](=O)[O-])c2)n1 | 75% (inactive) |
| Cc1cccc(N2C(=O)C3C(C(=O)NC4CC4)C4C=CC3(O4)C2C(=O)NC2CCCC2)c1 (centres undefined) | 75% (inactive) |
| COc1ccc(NS(=O)(=O)c2ccc3nc(-c4ccccc4)[nH]c3c2)cc1 | 72% (inactive) |
| CCOc1ccc(Nc2c(S(=O)(=O)c3ccc(C)cc3)cnc3ccc(F)cc23)cc1 | 64% (inactive) |
| COC(=O)c1c(SC)nc2ccccc2c1OCc1ccc(Cl)cc1 | 92% (inactive) |
| CNC(=O)C1CCC(Cn2c(=O)c3sccc3n(CC(=O)Nc3ccc(C)c(C)c3)c2=O)CC1 (centres undefined) | 70% (inactive) |
| COc1ccc(N(Cc2cc3ccccc3[nH]c2=O)C(=O)c2cccc(Cl)c2)cc1 | 87% (inactive) |
| O=C(NC1CCCC1)c1c[nH]c2ccc(S(=O)(=O)Nc3cccc(C(F)(F)F)c3)cc2c1=O | 16% (active) |
| COCCCNC(=O)c1ccc2c(c1)N(Cc1ccccc1F)C(=O)c1ccccc1S2=O (centres undefined) | 83% (inactive) |
| CCN(C(=O)c1cc2c(=O)oc3ccccc3c2s1)c1cccc(C(F)(F)F)c1 | 145% (inactive) |
| O=C(CSc1ncc(-c2ccccc2)[nH]1)Nc1ccc(Cl)cc1 | 36% (active) |
| Cc1cc(C)c2nc(C)cc(Nc3cccc(C(=O)O)c3)c2c1 | 70% (inactive) |
| COc1cc(OC)cc(-c2nc3n(n2)C(c2ccccc2F)C(C(=O)Nc2cccnc2)=C(C)N3)c1 (centres undefined) | 45% (active) |
| CCCCN(Cc1cc2cc(C)ccc2[nH]c1=O)C(=O)c1cccc(Cl)c1 | 72% (inactive) |
| Cc1c(C(=O)NCc2ccc(Cl)cc2)oc2ccc3c(c12)C(=O)CC(C)(C)O3 | 53% (active) |
| Cc1ccc(CNC(=O)C2CCCN(Cc3nc(-c4cccc(C)c4)oc3C)C2)cc1 (centres undefined) | 41% (inactive) |
| COc1ccc(NC(=O)CCNS(=O)(=O)c2cccc3nsnc23)cc1OC | 65% (inactive) |
